The entries come from a sample that favours hits as a whole.
CBX7 AlphaScr: blocks human CBX7 binding to H3K27me3 peptide; O95931; AlphaScreen His6-CBX7 / biotin-H3K27me3 peptide binding; hits give low values; normalised signal (fraction of DMSO) (test concentration not listed); 66,000 compounds, 1.1% hits; in the data active = normalised signal below about 0.5
Target sequence (O95931 whole entry, looked up): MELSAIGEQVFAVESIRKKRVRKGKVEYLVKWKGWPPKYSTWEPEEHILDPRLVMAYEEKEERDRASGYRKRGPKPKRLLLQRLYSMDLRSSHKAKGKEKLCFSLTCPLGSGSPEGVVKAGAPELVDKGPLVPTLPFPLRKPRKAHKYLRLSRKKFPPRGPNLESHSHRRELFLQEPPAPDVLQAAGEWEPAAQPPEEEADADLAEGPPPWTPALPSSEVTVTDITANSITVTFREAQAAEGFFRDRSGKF
Active calls of the source: *.

SMILES	CBX7 AlphaScr
CC(=O)c1cccc(Nc2nc(-c3c(C)nc4ncccn34)cs2)c1	0.85
Cc1ccc2c(c1)N(CCCC(=O)NCc1ccccn1)C(=O)CO2	1.3
C=CCc1ccccc1OCC(O)CN1CCN(c2ccccc2)CC1 (configuration not stated)	0.76
COC(=O)CC1Oc2ccc(Cl)cc2NC1=O (configuration not stated)	0.96
OC1CCCc2c1[nH]c1ccc(OCc3ccccc3)cc21 (configuration not stated)	0.43*
O=C(Nc1ccc(Br)cc1)c1cc(-c2ccc(O)cc2)on1	1
CCc1nc(C)ccc1OCC(=O)NCCCN(C)C	0.48*
COCCNc1cc(C)nc2c(-c3ccc(Cl)cc3)c(C)nn12	1.1
O=C(CN1C(=O)c2ccccc2S1(=O)=O)Nc1ccc(OCc2ccccc2)cc1	0.97
CCN(CCCNC(=O)CC(C(=O)N1CCc2ccccc21)n1ccnc1)c1cccc(C)c1 (configuration not stated)	0.23*
CCOc1ccc(CNC(=O)c2cc(=O)[nH]c3ccc(S(=O)(=O)N4CCCCC4C)cc23)cc1 (configuration not stated)	1.1
O=C(NCCCN1CCc2ccccc2C1)c1ccc2c(c1)N(Cc1ccccc1)CCS2	0.63
COC(=O)c1c[nH]n2c(NCCc3ccccc3)c(-c3ccc(C)cc3)nc12	0.84
Cc1[nH]c2ccccc2c1CCNC(=O)c1ccc(C(F)(F)F)cc1	0.62
Cc1ccc(-c2ccc(=O)n(CC(=O)N3CCN(C)CC3)n2)cc1	1
CCn1cc(CNC(=O)c2cc(-c3cc(C)ccc3C)nc3ccc(Br)cc23)cn1	0.96
COc1ccc(C2CC(=O)C3=C(C2)Nc2ccccc2NC3c2cccc(Cl)c2Cl)cc1 (configuration not stated)	1.1
CCc1cc2c(oc(=O)c3ccccc32)c(CN2CCN(C)CC2)c1O	0.34*
O=C(c1cc(-c2ccc(Cl)cc2)on1)N1CCN(Cc2ccccc2)CC1	1.1
COc1cccc(-n2ccnc2SCC(=O)Nc2ccc(OC)cc2OC)c1	0.97
Cc1nc(NCCc2ccc3c(c2)OCCO3)c2cc(-c3ccccc3)sc2n1	0.36*
CCOC(=O)c1ccc(NC(=O)CSc2nnc(-c3cccnc3)o2)cc1	1
COCc1cc(=O)[nH]c(Nc2nc(C)c3ccccc3n2)n1	1
O=C(CCN1CCC(O)(c2ccc(F)cc2)C1)c1ccc2c(c1)OCCO2 (configuration not stated)	1.1
CCOc1ccc(-n2c(Cc3cc(=O)[nH]c(=O)[nH]3)nnc2SCC(=O)Nc2nccs2)cc1	0.98
SMILES	CBX7 AlphaScr
O=C(NCc1cccnc1)c1ccc2c(c1)N(Cc1ccccc1Cl)C(=O)c1ccccc1S2	0.79
CCn1c(C(=O)N2CCC(C(=O)N3CCN(c4cccc(C)c4)C(C)C3)CC2)cc2sccc21 (configuration not stated)	0.44*
COc1ccccc1Nc1ncc(C(=O)NCCCN2CC(C)CC(C)C2)c2ccccc12 (configuration not stated)	1.2
Cc1ccc(NC(=O)c2c(C)nc(Nc3nc4ccccc4o3)nc2C)cc1	1.1
O=C1Nc2ccccc2Oc2cc([N+](=O)[O-])cc(Oc3cccc(Cl)c3)c21	0.37*
COCCNC(=O)CSc1nc(-c2ccc(Br)cc2)[nH]c1-c1ccccc1	0.91
O=C(CCN1C(=O)COc2ccccc21)NCc1ccccc1Cl	1.1
CCCCN(C)C(=O)c1ccc2c(c1)N(Cc1cccc(Cl)c1)C(=O)c1ccccc1S2(=O)=O	0.81
CCC1CCCCN1S(=O)(=O)c1ccc(C(=O)Nc2nnc(C)o2)cc1 (configuration not stated)	0.094*
CCCCN(CC)S(=O)(=O)c1ccc2[nH]c(=O)cc(C(=O)NCc3ccccc3)c2c1	1
O=C(CCCN1C(=O)c2cccnc2C1=O)Nc1ccc(F)c(F)c1	1.1
Cc1ccc2c(c1)N(CCC(=O)NCc1cccnc1)C(=O)CO2	0.99
Cc1ccc(-c2noc(CN3CCN(c4ccc(F)cc4)CC3)n2)cc1	0.99
CCN1CCN(c2oc(COc3ccc(F)cc3)nc2C#N)CC1	0.94
Cc1ccc(-c2cc(-c3ccc(F)cc3)n3ncnc3n2)cc1	0.86
CCCCc1ccc(NC(=O)CSc2nnc(CNC(=O)c3cccs3)o2)cc1	1
COC(=O)c1ccc(Nc2nc(N3CCN(C)CC3)c3ccccc3n2)cc1	1
CCOC(=O)c1cnc2ccc(OCC)cc2c1N1CCN(c2ccccc2)CC1	0.74
COc1ccc(Oc2cc([N+](=O)[O-])cc3c2C(=O)Nc2cc(Cl)ccc2O3)cc1	0.42*
CCOC(=O)c1cnc2ccc(OC)cc2c1Nc1ccc2c(c1)OCCO2	0.47*
c1ccc(-c2nnc3sc(-c4ccccn4)nn23)cc1	0.8
O=C(Nc1nc(-c2ccccn2)cs1)c1ccc(S(=O)(=O)N2CCCCC2)cc1	0*
CCCc1cc(-c2nc(-c3ccc(Cl)c(Cl)c3)cs2)ccn1	1.5
Cc1ccc(CNC(=O)CN2CCCN(Cc3ccc(F)cc3Cl)C2=O)cc1	0.93
Cc1noc(/C=C/c2cccs2)c1S(=O)(=O)N1CCC(C(=O)NCCC(C)C)CC1	0.92
CN(C1CCCCC1)S(=O)(=O)c1ccc(C(=O)Nc2nnc(-c3cccs3)o2)cc1	0.92
